Experimental data from PubChem BioAssay (EPA / NIEHS).
Activity calls are given as the source filed them. The calls were made as follows: active = hit-call score of the fitted dose curve at least 0.9, where 1 is the maximum; inactive = score below 0.9.

Key:
[1] = ATG_CRE_CIS: Attagene CIS-FACTORIAL HepG2 Assay for human cAMP Responsive Element (CRE) binding protein 3 (AID 2282926); details: HepG2 CRE cis-reporter, Attagene multiplexed mRNA; actives raise or lower the signal
Procedure, shortened: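 Multiplexed transcription-unit reporters transfected into HepG2; 24 h dosing; RT-PCR/capillary electrophoresis fluorescence read-out; bidirectional fit vs DMSO.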

[2] = target: CCAAT/enhancer-binding protein beta (Homo sapiens) (UniProt P17676); experiment: ATG_C_EBP_CIS: Attagene CIS-FACTORIAL HepG2 Assay for human CCAAT/Enhancer Binding Protein (C/EBP) beta (AID 2282927); details: HepG2 Attagene cis-factorial transcription factor reporter; actives raise or lower the signal
Chain of CCAAT/enhancer-binding protein beta (Homo sapiens) (P17676 whole entry, looked up): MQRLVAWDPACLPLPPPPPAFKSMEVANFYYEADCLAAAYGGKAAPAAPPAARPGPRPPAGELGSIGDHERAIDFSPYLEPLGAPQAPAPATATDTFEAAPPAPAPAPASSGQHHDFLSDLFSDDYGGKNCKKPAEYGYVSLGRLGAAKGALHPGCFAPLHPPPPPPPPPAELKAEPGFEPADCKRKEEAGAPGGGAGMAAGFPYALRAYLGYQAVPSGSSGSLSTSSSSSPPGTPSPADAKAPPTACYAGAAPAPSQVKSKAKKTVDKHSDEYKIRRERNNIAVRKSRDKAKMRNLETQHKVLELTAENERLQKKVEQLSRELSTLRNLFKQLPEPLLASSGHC
Procedure, shortened: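 Endogenous transcription factor activity in human liver HepG2 cells is inferred from induction of a CEBPB-linked reporter mRNA. Exposure lasts 24 h; activity is fitted in both directions relative to DMSO.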

[3] = ATG_CMV_CIS: Attagene CIS-FACTORIAL HepG2 Assay for human CMV (Internal Marker) (AID 2282928); details: HepG2 CMV promoter reporter, transcription factor profiling; actives raise or lower the signal;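 also: endpoint acts as a background internal control marker rather than a target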
Procedure, shortened: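 Cell system: HepG2, transiently transfected multiple reporter units under cis promoters. Exposure: 24 h. Detection: RT-PCR, FAM labeling, HpaI digestion, capillary electrophoresis. Analysis: bidirectional, DMSO baseline.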

[4] = ATG_DR4_LXR_CIS: Attagene CIS-FACTORIAL HepG2 Assay for human Liver X Receptor (LXR), DR4 submotif (AID 2282929); details: HepG2 Attagene DR4 cis-reporter, mRNA transcription; actives raise or lower the signal
Procedure, shortened: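 Measures endogenous transcription factor activity via a DR4-driven reporter transcript in human HepG2 cells. Compounds incubated 24 h; mRNA quantified by RT-PCR and capillary electrophoresis, analysed as gain or loss of signal versus DMSO.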

[5] = target: Aryl hydrocarbon receptor (Homo sapiens) (UniProt P35869); experiment: ATG_Ahr_CIS: Attagene CIS-FACTORIAL HepG2 Assay for human Aryl Hydrocarbon Receptor (Ahr) (AID 2282930); details: HepG2 AhR cis-factorial reporter transcription; actives raise or lower the signal
Chain of Aryl hydrocarbon receptor (Homo sapiens) (P35869 whole entry, looked up): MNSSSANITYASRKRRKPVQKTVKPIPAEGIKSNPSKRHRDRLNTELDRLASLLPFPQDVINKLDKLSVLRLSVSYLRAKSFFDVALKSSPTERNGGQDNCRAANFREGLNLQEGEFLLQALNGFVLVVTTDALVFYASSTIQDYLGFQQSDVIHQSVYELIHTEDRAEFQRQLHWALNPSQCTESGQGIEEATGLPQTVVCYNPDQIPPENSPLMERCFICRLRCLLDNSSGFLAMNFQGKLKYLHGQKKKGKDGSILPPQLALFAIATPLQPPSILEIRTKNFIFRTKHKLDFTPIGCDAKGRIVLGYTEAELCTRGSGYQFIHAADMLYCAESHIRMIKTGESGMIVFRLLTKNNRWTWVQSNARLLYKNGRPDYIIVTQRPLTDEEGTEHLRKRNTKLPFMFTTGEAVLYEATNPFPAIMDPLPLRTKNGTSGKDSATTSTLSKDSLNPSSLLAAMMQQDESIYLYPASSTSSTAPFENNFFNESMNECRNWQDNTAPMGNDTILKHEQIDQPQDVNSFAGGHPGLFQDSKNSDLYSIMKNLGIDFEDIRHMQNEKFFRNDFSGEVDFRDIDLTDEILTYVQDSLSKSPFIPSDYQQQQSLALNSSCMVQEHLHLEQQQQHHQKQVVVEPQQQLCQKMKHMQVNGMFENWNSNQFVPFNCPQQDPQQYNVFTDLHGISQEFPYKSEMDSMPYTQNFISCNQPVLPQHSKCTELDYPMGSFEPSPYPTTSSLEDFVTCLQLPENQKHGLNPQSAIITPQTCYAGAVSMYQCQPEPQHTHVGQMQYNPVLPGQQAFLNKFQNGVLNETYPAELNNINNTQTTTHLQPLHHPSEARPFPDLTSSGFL
Procedure, shortened: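 Transient MRTU transfection of HepG2 → 24 h compound exposure → total RNA, oligo(dT) RT → PCR, 6-FAM extension, HpaI cut → CE fluorescence. DMSO = baseline; bidirectional curve fit.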

[6] = ATG_AP_1_CIS: Attagene CIS-FACTORIAL HepG2 Assay for human Activator Protein 1 (AP-1) (AID 2282931); details: HepG2 Attagene cis-factorial AP-1 reporter mRNA; actives raise or lower the signal
Procedure, shortened: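 Bidirectional concentration-response fitting against DMSO controls. Underlying signal: reporter mRNA from cis-promoter constructs in transiently transfected HepG2, measured after 24 h by RT-PCR and capillary electrophoresis.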

[7] = ATG_AP_2_CIS: Attagene CIS-FACTORIAL HepG2 Assay for human Activator Protein 2 (AP-2) (AID 2282932); details: HepG2 AP-2 cis-reporter, Attagene transcription factor profiling; actives raise or lower the signal
Procedure, shortened: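 Step one: transient transfection of HepG2 with reporter transcription units. Step two: 24 h chemical exposure. Step three: RNA extraction, RT-PCR, labelled fragment analysis by capillary electrophoresis; DMSO serves as baseline.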

[8] = ATG_BRE_CIS: Attagene CIS-FACTORIAL HepG2 Assay for human Bone Morphogenetic Protein (BMP) Response Element (BRE) (AID 2282933); details: HepG2 BMP response element reporter, Attagene transcription factor profiling; actives raise or lower the signal
Procedure, shortened: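 HepG2 cells transiently transfected with multiplexed cis-element reporter units were dosed with chemical for 24 h. Reporter mRNA was measured by RT-PCR with fluorescent labelling, HpaI digestion and capillary electrophoresis; bidirectional fitting relative to DMSO.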

[9] = target: Retinoic acid receptor alpha (Homo sapiens) (UniProt P10276); experiment: ATG_DR5_RAR_CIS: Attagene CIS-FACTORIAL HepG2 Assay for human Retinoic Acid Receptor Alpha (RARE), DR5 submotif (AID 2282934); details: HepG2 Attagene cis-factorial RARE DR5 reporter, mRNA; actives raise or lower the signal;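 as to AC50: reporter responds to endogenous RAR alpha beta and gamma in HepG2 not RARA alone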
Chain of Retinoic acid receptor alpha (Homo sapiens) (P10276 whole entry, looked up): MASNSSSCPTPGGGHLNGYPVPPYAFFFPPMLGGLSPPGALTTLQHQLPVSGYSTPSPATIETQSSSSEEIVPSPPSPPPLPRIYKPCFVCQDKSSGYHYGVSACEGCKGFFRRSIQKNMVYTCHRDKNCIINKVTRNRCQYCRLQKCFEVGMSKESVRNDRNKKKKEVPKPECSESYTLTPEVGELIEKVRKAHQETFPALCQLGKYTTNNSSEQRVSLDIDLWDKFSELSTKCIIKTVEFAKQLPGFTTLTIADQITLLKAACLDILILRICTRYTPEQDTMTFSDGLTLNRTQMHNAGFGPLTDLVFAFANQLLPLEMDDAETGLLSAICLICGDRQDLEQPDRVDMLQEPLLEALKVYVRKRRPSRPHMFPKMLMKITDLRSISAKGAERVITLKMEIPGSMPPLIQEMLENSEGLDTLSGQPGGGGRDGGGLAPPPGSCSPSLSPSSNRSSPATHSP
Procedure, shortened: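 Transient MRTU transfection of HepG2; 24 h compound treatment; TriZol RNA, oligo(dT) RT, PCR, FAM labelling, capillary electrophoresis. Bidirectional fit vs DMSO. Endogenous TF activity at DR5 RARE.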

[10] = target: Transcription factor E2F1 (Homo sapiens) (UniProt Q01094); experiment: ATG_E2F_CIS: Attagene CIS-FACTORIAL HepG2 Assay for human E2F Transcription Factor 1 (AID 2282935); details: HepG2 Attagene cis-reporter, E2F reporter RNA transcripts; actives raise or lower the signal
Chain of Transcription factor E2F1 (Homo sapiens) (Q01094 whole entry, looked up): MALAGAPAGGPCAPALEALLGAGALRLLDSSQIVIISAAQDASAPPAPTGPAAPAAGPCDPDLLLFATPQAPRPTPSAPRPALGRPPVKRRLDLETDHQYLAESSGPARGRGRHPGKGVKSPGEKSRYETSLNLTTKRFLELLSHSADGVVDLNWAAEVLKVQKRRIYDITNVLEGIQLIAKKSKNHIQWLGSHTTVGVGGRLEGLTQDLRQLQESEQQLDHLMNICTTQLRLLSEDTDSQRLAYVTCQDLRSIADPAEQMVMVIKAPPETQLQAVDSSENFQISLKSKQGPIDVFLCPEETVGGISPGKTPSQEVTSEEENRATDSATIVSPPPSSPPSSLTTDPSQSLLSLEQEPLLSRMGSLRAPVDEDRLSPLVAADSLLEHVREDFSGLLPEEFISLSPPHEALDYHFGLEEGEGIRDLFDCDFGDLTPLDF
Procedure, shortened: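 Total RNA from 24 h-treated, reporter-transfected HepG2 cells undergoes DNase I treatment, oligo(dT) reverse transcription, PCR and 6-FAM primer extension before capillary electrophoresis.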

SMILES	outcome [1]	outcome [2]	outcome [3]	outcome [4]	outcome [5]	outcome [6]	outcome [7]	outcome [8]	outcome [9]	outcome [10]	AC50 [5]	AC50 [3]	AC50 [8]	AC50 [4]	AC50 [6]	AC50 [9]	AC50 [1]	AC50 [2]	AC50 [7]
CCCCNc1ccc(NCCCC)c2c1C(=O)c1ccccc1C2=O	inactive	inactive	inactive	inactive	inactive	inactive	inactive	inactive	inactive	inactive									
CC/C=C\CCOC(=O)CCCCC	inactive	inactive	inactive	inactive	inactive	inactive	inactive	inactive	inactive	inactive									
OCCCS	inactive	inactive	inactive	inactive	inactive	inactive	inactive	inactive	inactive	inactive									
N#CCc1ccc(Cl)cc1Cl	inactive	inactive	inactive	inactive		inactive	inactive	inactive	inactive	inactive	18.6 µM (active)								
N#[N+]c1ccc2c(S(=O)(=O)[O-])cccc2c1O	inactive	inactive	inactive	inactive	inactive	inactive	inactive	inactive	inactive	inactive									
CC(C)(C)c1ccc(-c2ccc(C(C)(C)C)cc2)cc1	inactive	inactive		inactive	inactive	inactive	inactive	inactive	inactive	inactive		51.8 µM (active)							
O=C(Cl)c1cc(C(=O)Cl)cc(C(=O)Cl)c1	inactive	inactive	inactive	inactive		inactive	inactive		inactive	inactive	77.5 µM (active)		125 µM (active)						
COC(=O)c1sccc1S(N)(=O)=O	inactive	inactive	inactive	inactive	inactive	inactive	inactive	inactive	inactive	inactive									
CC(C)=CCCC(C)C=O (stereo not given)	inactive	inactive	inactive	inactive	inactive	inactive	inactive	inactive	inactive	inactive									
C=CC=CC=CCCCCC	inactive	inactive	inactive	inactive	inactive	inactive	inactive	inactive	inactive	inactive									
CCCCCCCC/C=C\CCCCCCCC(=O)O	inactive	inactive	inactive		inactive		inactive	inactive		inactive				48.7 µM (active)	137 µM (active)	85.9 µM (active)			
CCCCCCCCCCCCCCCC[n+]1ccccc1					inactive			inactive		inactive		33.4 µM (active)		8.64 µM (active)	20.4 µM (active)	7.8 µM (active)	0.873 µM (active)	0.852 µM (active)	21 µM (active)
CC(=O)OCC(C)OC(C)=O (stereo not given)	inactive	inactive	inactive	inactive	inactive	inactive	inactive	inactive	inactive	inactive									
CCCCCCCCCCCCCCCCCC#N	inactive	inactive	inactive	inactive	inactive	inactive	inactive	inactive	inactive	inactive									
Cc1oncc1C(=O)Nc1ccc(C(F)(F)F)cc1	inactive	inactive	inactive	inactive			inactive		inactive	inactive	8.59 µM (active)		127 µM (active)		100 µM (active)				
O=[N+]([O-])C1(Br)COCOC1		inactive	inactive	inactive	inactive	inactive	inactive		inactive	inactive			33.4 µM (active)				53.6 µM (active)		
Nc1ccc(N)c(Cl)c1		inactive		inactive			inactive	inactive		inactive	1.99 µM (active)	9.98 µM (active)			18.1 µM (active)	33.4 µM (active)	49.6 µM (active)		
Cc1ccc(N)c([N+](=O)[O-])c1	inactive	inactive	inactive	inactive	inactive	inactive	inactive	inactive	inactive	inactive									
O=C1CCC(=O)N1Cl	inactive	inactive	inactive	inactive	inactive	inactive	inactive	inactive	inactive	inactive									
COC(=O)C1=C(C)NC(C)=C(C(=O)OCC(C)C)C1c1ccccc1[N+](=O)[O-] (stereo not given)	inactive	inactive	inactive	inactive	inactive	inactive	inactive	inactive	inactive	inactive									
C=C[C@](C)(O)CC[C@@H]1[C@@]2(C)CCCC(C)(C)[C@@H]2CC[C@@]1(C)O	inactive	inactive	inactive	inactive	inactive	inactive	inactive	inactive	inactive	inactive									
OC1OCCOC1O (stereo not given)	inactive	inactive	inactive	inactive	inactive	inactive	inactive	inactive	inactive	inactive									
